Measurements published in PubChem BioAssay (NCI).
About 83,000 compounds went through this panel and 20% of them were active in at least one assay; those are over-represented in the sample as a whole.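 Interpretation: 100, growth as untreated; towards 0, rising growth inhibition; 0, no net growth; 0 to -100, cell death. Compounds scoring below 10 were considered active.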 Active and inactive are the calls of the source.

Key:
Test in all cases: NCI-60 one-dose screen, 48 h (100 = growth as untreated, 0 = no growth, -100 = all killed)
Details in all cases: 10 µM unless noted
HCT-15 colon = tested on: HCT-15 colon
HT29 colon = tested on: HT29 colon
SNB-75 CNS = tested on: SNB-75 CNS
SNB-19 CNS = tested on: SNB-19 CNS
U251 CNS = tested on: U251 CNS
PC-3 prostate = tested on: PC-3 prostate
SK-MEL-5 melanoma = tested on: SK-MEL-5 melanoma
UACC-62 melanoma = tested on: UACC-62 melanoma
SK-MEL-28 melanoma = tested on: SK-MEL-28 melanoma
SK-MEL-2 melanoma = tested on: SK-MEL-2 melanoma
EKVX NSCLC = tested on: EKVX NSCLC
SN12C renal = tested on: SN12C renal
UO-31 renal = tested on: UO-31 renal
TK-10 renal = tested on: TK-10 renal
ACHN renal = tested on: ACHN renal
CAKI-1 renal = tested on: CAKI-1 renal
A498 renal = tested on: A498 renal
CCRF-CEM leukemia = tested on: CCRF-CEM leukemia
MOLT-4 leukemia = tested on: MOLT-4 leukemia

Measured: growth

Cc1cc(C)n(Cc2cc(C(C)(C)C)cc(C(C)(C)C)c2)c(=O)c1C#N
inactive: HCT-15 colon 86.8% | HT29 colon 99.4% | SNB-75 CNS 96.1% | SNB-19 CNS 95.8% | U251 CNS 97.9% | PC-3 prostate 79% | SK-MEL-5 melanoma 90.7% | UACC-62 melanoma 72.8% | SK-MEL-28 melanoma 102% | SK-MEL-2 melanoma 107% | EKVX NSCLC 75.2% | SN12C renal 90% | UO-31 renal 80.5% | TK-10 renal 107% | ACHN renal 98.4% | CAKI-1 renal 104% | A498 renal 97% | CCRF-CEM leukemia 87.9% | MOLT-4 leukemia 76.6%

Oc1ccccc1/C=N\NC(=S)Nc1ccc(F)cc1
active: SK-MEL-5 melanoma 6.1% | UACC-62 melanoma 2.27% | UO-31 renal 7.46% | CAKI-1 renal -4.58%
inactive: HCT-15 colon 21.8% | HT29 colon 39.1% | SNB-75 CNS 43.1% | SNB-19 CNS 36% | U251 CNS 27.7% | PC-3 prostate 40% | SK-MEL-28 melanoma 30.8% | SK-MEL-2 melanoma 18.5% | EKVX NSCLC 29.8% | SN12C renal 36.6% | TK-10 renal 49.1% | ACHN renal 13.8% | A498 renal 91.9% | CCRF-CEM leukemia 14%

CC(=O)OC[C@]12CC[C@@H](/C(C)=N/O)[C@@H]1[C@H]1CC[C@@H]3[C@@]4(C)CCCNC(C)(C)[C@@H]4CC[C@@]3(C)[C@]1(C)CC2
inactive: HCT-15 colon 60.1% | HT29 colon 59.6% | SNB-75 CNS 63.9% | SNB-19 CNS 83.1% | U251 CNS 68.7% | PC-3 prostate 42.5% | SK-MEL-5 melanoma 51.3% | UACC-62 melanoma 66.5% | SK-MEL-28 melanoma 86% | SK-MEL-2 melanoma 94.5% | EKVX NSCLC 84.6% | SN12C renal 75.3% | UO-31 renal 61.2% | TK-10 renal 82.4% | ACHN renal 88% | CAKI-1 renal 36.7% | A498 renal 59.3% | CCRF-CEM leukemia 52.1% | MOLT-4 leukemia 35.6%

C#CCn1c(C)cc(C)c(C#N)c1=O
inactive: HCT-15 colon 105% | HT29 colon 120% | SNB-75 CNS 103% | SNB-19 CNS 95.4% | U251 CNS 100% | PC-3 prostate 104% | SK-MEL-5 melanoma 104% | UACC-62 melanoma 99% | SK-MEL-28 melanoma 109% | SK-MEL-2 melanoma 108% | EKVX NSCLC 99.6% | SN12C renal 100% | UO-31 renal 85.6% | TK-10 renal 94.2% | ACHN renal 106% | CAKI-1 renal 95.2% | A498 renal 104% | CCRF-CEM leukemia 99.2%

COc1cc(-c2c(C#N)c(-c3cccs3)nc3c2c(-c2ccccc2)nn3-c2ccccc2)ccc1O
inactive: HCT-15 colon 73.5% | HT29 colon 74.8% | SNB-75 CNS 79.8% | SNB-19 CNS 98.9% | U251 CNS 78.3% | PC-3 prostate 66% | SK-MEL-5 melanoma 94.9% | UACC-62 melanoma 83.5% | SK-MEL-28 melanoma 96.1% | SK-MEL-2 melanoma 81% | EKVX NSCLC 79.9% | SN12C renal 89.2% | UO-31 renal 89.1% | TK-10 renal 101% | ACHN renal 86.1% | CAKI-1 renal 66.6% | A498 renal 106% | CCRF-CEM leukemia 83.2%

N#C/C(=C\c1ccc(-c2ccc(F)cc2)o1)c1nc(-c2ccco2)cs1
inactive: HCT-15 colon 84.5% | HT29 colon 98.7% | SNB-75 CNS 88.9% | SNB-19 CNS 101% | U251 CNS 97.3% | PC-3 prostate 93.3% | SK-MEL-5 melanoma 92.8% | UACC-62 melanoma 87.1% | SK-MEL-28 melanoma 114% | SK-MEL-2 melanoma 108% | EKVX NSCLC 40.2% | SN12C renal 101% | UO-31 renal 69.8% | TK-10 renal 64.2% | ACHN renal 98.1% | CAKI-1 renal 92% | A498 renal 107% | CCRF-CEM leukemia 84.2% | MOLT-4 leukemia 91.6%

CCN1CCN(C(=O)[C@@]2(C)CC[C@]3(C)CC[C@]4(C)C(=CC(=O)[C@@H]5[C@@]6(C)CC[C@H](OC7C[C@@H](O)[C@@H](O)C(C)O7)C(C)(C)[C@@H]6CC[C@]54C)[C@@H]3C2)CC1 (stereo partly specified)
inactive: HCT-15 colon 34.2% | SNB-75 CNS 86.7% | SNB-19 CNS 39% | U251 CNS 10.3% | PC-3 prostate 42.1% | SK-MEL-2 melanoma 105% | EKVX NSCLC 80.4% | TK-10 renal 136% | ACHN renal 79.5% | CAKI-1 renal 89.4% | A498 renal 95.5%
active: HT29 colon 1.72% | SK-MEL-5 melanoma -5.54% | UACC-62 melanoma -69.3% | SK-MEL-28 melanoma -7.89% | SN12C renal -64.7% | UO-31 renal -80.8% | CCRF-CEM leukemia 0.503% | MOLT-4 leukemia 0.754%

N#CC1C(=N)Cc2ccccc2-c2ccccc21 (stereo unspecified)
inactive: HCT-15 colon 37.9% | HT29 colon 12.4% | SNB-75 CNS 54.3% | SNB-19 CNS 64.1% | U251 CNS 37.7% | PC-3 prostate 62.1% | SK-MEL-5 melanoma 40.7% | UACC-62 melanoma 39.1% | SK-MEL-28 melanoma 58.3% | SK-MEL-2 melanoma 31.1% | EKVX NSCLC 67.1% | SN12C renal 54.2% | UO-31 renal 53.8% | TK-10 renal 78.1% | ACHN renal 75% | CAKI-1 renal 29% | A498 renal 55.3% | CCRF-CEM leukemia 62.6% | MOLT-4 leukemia 25.8%

NC(N)=N/N=C/c1ccc(-c2ccc(-c3ccc(Cl)cn3)s2)cc1
active: HCT-15 colon -4.03% | PC-3 prostate -42.3%
inactive: HT29 colon 11.9% | SNB-75 CNS 88.9% | SNB-19 CNS 94.2% | U251 CNS 20.6% | SK-MEL-5 melanoma 91.6% | UACC-62 melanoma 99.1% | SK-MEL-28 melanoma 99.2% | SK-MEL-2 melanoma 109% | EKVX NSCLC 98.9% | SN12C renal 89.8% | UO-31 renal 78% | TK-10 renal 112% | ACHN renal 92.2% | CAKI-1 renal 81.5% | A498 renal 88.8% | CCRF-CEM leukemia 29.7% | MOLT-4 leukemia 73.7%

Cn1cc(-c2csc(-c3c[nH]c4ccc(F)cc34)n2)c2cccnc21
inactive: HCT-15 colon 19.2% | HT29 colon 11.3% | SNB-75 CNS 36.4% | SNB-19 CNS 54.4% | U251 CNS 37.5% | PC-3 prostate 48% | SK-MEL-5 melanoma 25.9% | UACC-62 melanoma 39.6% | SK-MEL-28 melanoma 57.4% | SK-MEL-2 melanoma 41.2% | EKVX NSCLC 60.4% | SN12C renal 64.5% | UO-31 renal 77.1% | TK-10 renal 69.7% | ACHN renal 48.8% | CAKI-1 renal 36.9% | A498 renal 27% | CCRF-CEM leukemia 39.7% | MOLT-4 leukemia 46.7%

N#C/C(=C\c1ccc(-c2ccc(Br)cc2)o1)c1nc(-c2ccco2)cs1
inactive: HCT-15 colon 80.1% | HT29 colon 99.5% | SNB-75 CNS 78.9% | SNB-19 CNS 92.7% | U251 CNS 93.9% | PC-3 prostate 91.5% | SK-MEL-5 melanoma 85% | UACC-62 melanoma 81% | SK-MEL-28 melanoma 100% | SK-MEL-2 melanoma 103% | EKVX NSCLC 41.6% | SN12C renal 92.3% | UO-31 renal 74.7% | TK-10 renal 38.7% | ACHN renal 95.8% | CAKI-1 renal 88.8% | A498 renal 101% | CCRF-CEM leukemia 89.9% | MOLT-4 leukemia 94.2%

Fc1ccc2[nH]cc(-c3nc(-c4c[nH]c5ncccc45)cs3)c2c1
inactive: HCT-15 colon 20.3% | HT29 colon 21.7% | SNB-19 CNS 63.8% | U251 CNS 43.6% | PC-3 prostate 43.8% | SK-MEL-5 melanoma 52.8% | UACC-62 melanoma 48.5% | SK-MEL-28 melanoma 89% | SK-MEL-2 melanoma 52.9% | EKVX NSCLC 37.2% | SN12C renal 49.3% | UO-31 renal 41.8% | TK-10 renal 52.2% | ACHN renal 11.3% | CAKI-1 renal 18.6% | A498 renal 33.5% | CCRF-CEM leukemia 18.7%
active: SNB-75 CNS -17.2% | MOLT-4 leukemia 2.93%

O=C(NO)c1ccc(Cn2c(=O)n(-c3ccccc3)c(=O)c3ccccc32)cc1
inactive: HCT-15 colon 39.6% | HT29 colon 41% | SNB-75 CNS 20.9% | SNB-19 CNS 33.4% | SK-MEL-5 melanoma 16.5% | EKVX NSCLC 21.6% | SN12C renal 44.1% | UO-31 renal 50.5% | TK-10 renal 28.1% | ACHN renal 55.7% | CAKI-1 renal 56.9%
active: U251 CNS -3.66% | PC-3 prostate -7.98% | UACC-62 melanoma -24.6% | SK-MEL-28 melanoma -1.55% | SK-MEL-2 melanoma 5.92% | A498 renal -10.7% | CCRF-CEM leukemia 2% | MOLT-4 leukemia -2.07%

Brc1cnc2[nH]cc(-c3nnc(-c4ccccc4)o3)c2c1
inactive: HCT-15 colon 55% | HT29 colon 74.8% | SNB-75 CNS 66.3% | SNB-19 CNS 79.5% | U251 CNS 74.6% | PC-3 prostate 77.9% | SK-MEL-5 melanoma 80.4% | UACC-62 melanoma 66.9% | SK-MEL-28 melanoma 90.9% | SK-MEL-2 melanoma 73.3% | EKVX NSCLC 31.4% | SN12C renal 79.9% | UO-31 renal 45.2% | TK-10 renal 58.9% | ACHN renal 28.9% | CAKI-1 renal 34.2% | A498 renal 47% | CCRF-CEM leukemia 102% | MOLT-4 leukemia 74.3%

Nc1ccccc1NC(=O)c1ccc(CN2CCC/C(=C\c3ccccn3)C2=O)cc1
active: SK-MEL-5 melanoma -15.6% | UACC-62 melanoma -23.6% | A498 renal 7.96% | MOLT-4 leukemia 7.84%
inactive: HCT-15 colon 16.5% | HT29 colon 13.8% | SNB-75 CNS 15.5% | SNB-19 CNS 38.1% | U251 CNS 23.9% | PC-3 prostate 44% | SK-MEL-28 melanoma 16.3% | SK-MEL-2 melanoma 27% | EKVX NSCLC 33.2% | SN12C renal 48.2% | UO-31 renal 25.4% | TK-10 renal 14.2% | ACHN renal 20.6% | CAKI-1 renal 17.7% | CCRF-CEM leukemia 16.7%

N#C/C(=C\c1ccc(-c2ccc(Cl)cc2)o1)c1nc(-c2ccco2)cs1
inactive: HCT-15 colon 86.3% | HT29 colon 102% | SNB-75 CNS 86.5% | SNB-19 CNS 93.4% | U251 CNS 96.9% | PC-3 prostate 92.8% | SK-MEL-5 melanoma 91.1% | UACC-62 melanoma 79.7% | SK-MEL-28 melanoma 97.5% | SK-MEL-2 melanoma 102% | EKVX NSCLC 48.6% | SN12C renal 92.8% | UO-31 renal 74.3% | TK-10 renal 62.2% | ACHN renal 101% | CAKI-1 renal 89.3% | A498 renal 108% | CCRF-CEM leukemia 93.9% | MOLT-4 leukemia 97.5%
